VP16 counter = counter-screen for ROR gamma inhibitors: Gal4-VP16 reporter. Drosophila S2 Gal4-VP16 UAS-luciferase, luminescence, 20 h. Potency, µM (titrated, usually from 53.6 µM), without a hit: at the top dose activity, negative = inhibition, actives largely listed as inhibitors. 310,000 compounds, 3.5% hits. AID 2546;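 note: Gal4-VP16 expression switched on by copper sulfate through the metallothionein promoter; % is set by controls: 0 for no effect and ±100 for the full control effect; nearly all actives have a fitted effect of over 50% in size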
MCF10A rereplic = inducers of DNA re-replication in MCF 10A breast cells | 350,000 compounds, 2.9% hits | AID 624296 | MCF 10A DNA re-replication, Hoechst nuclear intensity, 48 h | Potency, µM (titrated, usually from 46.1 µM), without a hit: top-dose activity, positive = re-replication, most hits filed as activators; note: % of control where 0% means no effect; nearly all actives have a fitted effect of over 50% in size
RORgamma inh = inhibitors of mouse ROR gamma transcriptional activity | Potency, µM (titrated, usually from 53.6 µM), for the others: top-dose activity change, negative = inhibition, usual class: inhibitors | Drosophila S2 Gal4-RORgamma UAS-luciferase reporter, 20 h | 310,000 compounds, 5.4% hits | AID 2551 | P51450; note: % is set by controls: 0 for no effect and ±100 for the full control effect; nearly all actives have a fitted effect of over 60% in size
Target sequence (P51450 whole entry, looked up, the tested form may be a part): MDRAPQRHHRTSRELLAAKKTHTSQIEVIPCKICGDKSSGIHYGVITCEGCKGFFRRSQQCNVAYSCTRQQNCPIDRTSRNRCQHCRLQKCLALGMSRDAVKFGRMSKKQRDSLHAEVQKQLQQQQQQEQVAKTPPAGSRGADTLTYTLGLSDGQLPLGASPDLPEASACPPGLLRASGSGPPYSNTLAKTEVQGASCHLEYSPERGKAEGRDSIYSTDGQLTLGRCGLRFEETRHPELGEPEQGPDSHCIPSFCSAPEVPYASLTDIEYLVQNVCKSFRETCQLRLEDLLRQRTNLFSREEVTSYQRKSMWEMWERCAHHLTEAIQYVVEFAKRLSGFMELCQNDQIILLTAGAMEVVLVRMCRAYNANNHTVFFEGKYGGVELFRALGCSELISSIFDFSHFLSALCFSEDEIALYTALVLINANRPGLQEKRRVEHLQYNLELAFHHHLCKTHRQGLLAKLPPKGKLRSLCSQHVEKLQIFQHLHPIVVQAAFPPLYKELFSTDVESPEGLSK
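Read-out: Photinus luciferase luminescence; inhibitors lower reporter signal. Insect Schneider cells with Gal4-ROR gamma fusion under metallothionein promoter, UAS reporter; 700 uM final copper sulfate induction, 20 hr, ambient temperature.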
SW480 rereplic = inducers of DNA re-replication in SW480 colon cancer cells | SW480 DNA re-replication, Hoechst DNA content imaging, 48 h | Potency, µM (series often up to 46.1 µM), for inactives: at the highest dose re-replication activation, hits mostly activators | 340,000 compounds, 1.8% hits | AID 624297; note: % of control where 0% means no effect; nearly all actives have a fitted effect of over 55% in size
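DNA re-replication was detected as more nuclei of elevated Hoechst intensity after 48 hr exposure to compound (23 nL pinned per well of 250 cells).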
KB-3-1 tox = KB-3-1 parental cell cytotoxicity; KB-3-1 viability, CellTiter-Glo ATP luminescence, 72 h; Potency, µM (titrated, usually from 46.1 µM), usual class: cytotoxic; AID 1347075; 400,000 compounds, 1.4% hits; note: % is set by controls: 0 for no effect and ±100 for the full control effect; nearly all actives have a fitted effect of over 60% in size
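Cells are dispensed, compounds pinned in, plates held at 37 °C for 72 h, then CellTiter-Glo is added and luminescence read after 10 minutes. Cell line: parental KB-3-1 in phenol-red-free DMEM, 10% FBS.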
KB-V1 cytotox = kills drug-selected multidrug resistant KB-V1 cells; AID 1347076; Potency, µM (top dose mostly 46.1 µM), usual class: cytotoxic; 400,000 compounds, 3.4% hits; KB-V1 MDR cells viability, CellTiter-Glo, 72 h; note: % is set by controls: 0 for no effect and ±100 for the full control effect; nearly all actives have a fitted effect of over 60% in size
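Drug-selected KB-V1 cells, grown in DMEM lacking phenol red with 10% FBS, receive compound titrations; after three days at 37 degrees C, surviving cell ATP is quantified by CellTiter-Glo luminescence and responses normalized and curve-fitted.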
The depositor's hits bear a star; i = inactive; u = inconclusive; x = not tested or not shown; [ ] = dose if it differs, or a comment. Most compounds without a hit are left out; they make up all but 10% or so of the library. Calls come from the whole dose curve; as a rule, active = well fitted curve in the direction sought with a large enough effect; inconclusive = small, poorly fitted or top-dose-only effect, or another doubt; inactive = no such curve, though single readings can be large; an effect the other way counts as inactive or inconclusive. Potency is the fitted concentration of half-maximal effect.

SMILES	VP16 counter	MCF10A rereplic	RORgamma inh	SW480 rereplic	KB-3-1 tox	KB-V1 cytotox
CCCn1ccc2c(OCC(=O)Nc3ccc(OC)c(OC)c3)cccc2c1=O	x	x	x	x	i	i
CCNc1ncc2nc(-c3cccc(C#N)c3)c(=O)n(CCC#N)c2n1	-9.3%	x	2.4%	x	x	x
O=C(NC(=S)NCCOCc1ccc(Cl)cc1)c1cccnc1	17.8µM*	3.7%	11.2µM*	1.5%	i	u
O=C(Nc1ccccn1)c1ccc(S(=O)(=O)c2ccc(Cl)cc2)cc1	u	-0.2%	-4.5%	8.9%	u	7.31µM*
Cc1cccc(CCN(C(=O)c2snc(C(N)=O)c2N)C(C(=O)NCC2CCCO2)c2ccc(F)cc2)c1 (centres undefined)	25.8%	u	u	u	i	20.6µM*
O=[N+]([O-])c1cc([N+](=O)[O-])c(Oc2ccc(Cl)c3cccnc23)cc1NN1CCCCC1	u	1.9%	6.31µM*	1.2%	i	u
CC(C)[C@@H]1Cc2[nH][nH]c(=O)c2[C@H](C(C)C)O1	x	x	x	x	i	u
Cc1ccc2c(CC(=O)N3CCN(c4cccc(Cl)c4)CC3)coc2c1C	x	x	x	x	i	i
COC(=O)c1cc(C)[nH]c2c(C)cc3nc4ccccc4c3c12	-6.2%	20.6µM*	35.4%	u	i	u
CCOc1cc(CNC(=O)NC2COc3ccccc3C2)cc(OCC)c1OCC (centres undefined)	x	x	x	x	i	i
CCN(CC)C(=O)CSc1nc(-c2cccs2)cc(-c2cccs2)c1C#N	-2.4%	u	7.1%	0.3%	i	18.4µM*
CC1(C)CC(=O)C2=C(C1)OC1=C(C(=O)CC(C)(C)C1)C2c1ccc(O)c([N+](=O)[O-])c1	3.4%	-6.4%	1.3%	7.4%	i	i
COc1ccccc1CNC(=O)CCCN1C(=O)CSc2c1c(C)nn2-c1ccccc1	x	x	x	x	i	i
COc1ccccc1NCc1nnc2n1CCCCC2	x	x	x	x	i	i
N#C/C(=C(/O)C(Cl)(Cl)Cl)c1nc2ccccc2[nH]1	u	3.2%	u	14.4%	i	i
c1cncc(CNc2ncnc3sccc23)c1	-12.2%	-15.0%	u	12.6%	i	i
CO[C@H](C(=O)[C@@H](O)[C@@H](C)O)C1Cc2cc3cc(O[C@H]4C[C@@H](O[C@H]5C[C@@H](O)[C@H](O)[C@@H](C)O5)[C@@H](O)[C@@H](C)O4)c(C)c(O)c3c(O)c2C(=O)[C@H]1O[C@H]1C[C@@H](O[C@H]2C[C@@H](O[C@H]3C[C@](C)(O)[C@H](O)[C@@H](C)O3)[C@H](O)[C@@H](C)O2)[C@H](O)[C@@H](C)O1 (some centres undefined)	0.501µM*	-7.0%	0.631µM*	u	x	x
CC(C)=CCC/C(C)=C/CO/N=C1/[C@H]2O[C@@H]2[C@@H](O)[C@H]2[C@H]1CCn1c(=O)n(Cc3cc4c(cc3Cl)OCO4)c(=O)n12	-9.0%[10 µM]	x	9.8%[10 µM]	x	x	x
COc1ccc(OC)c(NC(=O)c2ccc3c(=O)n(CCc4ccccc4)c(=S)[nH]c3c2)c1	0.891µM*	26.3%	0.794µM*	-5.7%	i	u
CCOC(=O)C(C)Sc1nc(-c2ccccn2)ncc1OC (centres undefined)	u	20.1%	7.08µM*	0.2%	i	u
NC(=O)c1c(NC(=O)c2ccc([N+](=O)[O-])o2)sc2c1CCCC2	-11.7%	2.59µM*	-31.8%	1.46µM*	16.4µM*	u
COC(=O)C1=CN(c2cc(C)cc(C)c2)C=C(C(=O)OC)C1c1cccc(F)c1	-2.4%	3.66µM*	-1.4%	u	i	u
Cc1ccc(S(=O)(=O)NC(=O)Nc2ccc(N(C)C)cc2)cc1	-10.9%	19.2%	-31.2%	7.31µM*	u	i
CCOC(=O)c1ccc2c(c1)nc(SCC(=O)c1cc3ccccc3o1)n2CC	-6.7%	u	-28.6%	-1.5%	i	18.4µM*
Cc1ccc2cccc(NC(=O)c3ccc(C#N)cc3F)c2n1	x	x	x	x	i	i
SMILES	VP16 counter	MCF10A rereplic	RORgamma inh	SW480 rereplic	KB-3-1 tox	KB-V1 cytotox
CCOC(=O)c1cccc(NC(=S)NCc2ccc(C)cc2)c1	u	-3.7%	10µM*	-7.7%	i	i
CC(C)C[C@@H](CN1CCCC1CN1C(=S)NC[C@@H]1Cc1ccccc1)N1C[C@H](Cc2ccc(O)cc2)N(CC2CCCCC2)C1=S (some centres undefined)	x	x	x	x	i	u
COc1ccccc1NC(=O)COC(=O)C1CC2CCCC(C1)C2=O (centres undefined)	x	-37.6%	x	1.6%	i	i
S=c1[nH]nc(-c2cc(-c3ccccc3)n[nH]2)n1/N=C/C=C/c1ccccc1	17.7%	u	-43.2%	-6.4%	i	i
Cc1c(NS(=O)(=O)c2ccc3c(c2)OCCO3)cccc1-c1nc2cccnc2s1	-2.3%	1.2%	u	0.1%	u	i
COc1ccc(CCNC(=O)CCCn2c(=S)[nH]c3ccsc3c2=O)cc1OC	x	x	x	x	i	i
CC(=O)c1ccc(NC(=O)C(C)Sc2nnc(C3CCCCC3)o2)cc1 (centres undefined)	2.4%	x	-23.3%	x	x	x
COC(=O)c1c(NC(=O)C2SC(=NC3CCCCC3)C(C(N)=O)=C2N)sc2c1CCCC2 (centres undefined)	-9.8%	u	3.7%	-8.4%	i	i
CC1(C(=O)NCCc2ccccc2)Cc2c(-c3ccc(C(N)=O)cc3)ccnc2O1 (centres undefined)	x	x	x	x	i	i
COc1ccc(N=C2NC(=O)/C(=C/c3ccco3)S2)cc1	u	u	-20.4%	7.31µM*	i	i
O=C(NCCc1csc(-c2ccc(C(F)(F)F)cc2)n1)c1ccc(F)c(F)c1	x	x	x	x	23.1µM*	13µM*
CCCCNC(=S)NNC(=O)c1cc(C2CC2)nc2ccccc12	u	4.1%	6.31µM*	-2.3%	x	x
CC(C)(C)c1ccc(C(=O)NCC(c2cccs2)S(=O)(=O)c2ccccc2)cc1 (centres undefined)	x	x	x	x	i	i
CCOC(=O)C/C(C)=N/NC(=O)C1CC1(c1ccccc1)c1ccccc1 (centres undefined)	u	u	10µM*	1.7%	i	i
CN(CC(=O)Nc1ccc(Cl)cc1)C(=O)c1cccc(S(=O)(=O)N2CCN(Cc3ccccc3)CC2)c1	x	u	x	10.3%	16.4µM*	u
